Measured values as given in PubChem BioAssay (EPA / NIEHS).
The source made the active and inactive calls. The calls were made as follows: active = hit-call score of the fitted dose curve at least 0.9, where 1 is the maximum; inactive = score below 0.9.

Read-out: solute carrier (SLCO1B1), SLCO1B1 (gene 10599)
Assay: LTEA_HepaRG_SLCO1B1: Life Technologies and Expression Analysis (LTEA) Assay for solute carrier (SLCO1B1) using HepaRG (AID 2283530)
Settings: mRNA level, 48 h; actives raise or lower the signal
Description: LTEA_HepaRG is a cell based, multiplexed-readout assay that uses HepaRG, a human liver cell line, with measurements taken at 48 hours after chemical dosing on a 96-well plate.LTEA_HepaRG_SLCO1B1 is one of 102 assay component(s) measured in the LTEA HepaRG cell culture assay. It is a marker of NR mediated transport.Data from the assay component LTEA_HepaRG_SLCO1B1 was analyzed into 1 endpoint. This assay endpoint, LTEA_HepaRG_SLCO1B1, was analyzed with bidirectional fitting relative to DMSO as the negative control and baseline of activity. Using a type of inducible reporter, measures of mRNA induction for gain or loss-of-signal activity can be used to understand regulation of transcription factor activity. To generalize the intended target to other relatable targets, this assay endpoint is annotated to the transporter intended target family, where the subfamily is organic anion transporter.
A total of 1060 chemcials from the ToxCast library were tested in eight-point concentration-response experiments. Cell culture and cytotoxicity assays were conducted at Thermo Fisher Scientific's Custom Services facility (Madison, WI). A single lot of human HepaRG cells (Thermo Fisher Scientific, Frederick, MD) was used for the cell culture experiments. 96-well format collagen type I coated plates of human HepaRG cells were prepared using established methods. Briefly, cryopreserved HepaRG cells were thawed, plated at a density of approximately 100,000 cells/well in HepaRG Thaw, Plate, and General Purpose media (HPRG770, Thermo Fisher Scientific), and incubated for 48 hours. 0.5% DMSO was selected as vehicle control to balance the requisite need of DMSO in HepaRG cultures to maintain differentiation (for example, baseline metabolism, proportions of hepatocytes vs. cholangiocytes), while enabling further hepatic receptor pathway activation (for example, PXR and CAR) in response to chemical exposure. 48 hours after plating, the culture medium was replaced with HepaRG Serum-Free Incudtion Media. Cells were exposed to each test chemical in duplicate and maintained in CO2 incubators for another 48 hours. Chemical plates were thawed to room temperature and 200x concentrations of treatment groups were prepared. 8-point conentration-reponse curves were made with the highest exposure at 100 uM, followed by half-log dilutions, all in 0.5% DMSO. Each test plate contained variouse controls, induction positive controls (1mM phenobarbital), cytotoxicity positive controls ([…] aflatoxin B1), vehicle controls (0.5% DMSO), and total lysis controls (0.5% DMSO). Cell morphology images were taken using an Essen IncuCyte FLR automated microscope, with six 96-well plates imaged in about 24 minutes. Images were captured and exported and JPEG files. Spent culture media was transfered to black-well plates for the LDH assay, and remaining media was sorted at -80 C for later use. Cells were treated with RLT buffer and frozen until shipped for gene expression analysis. Total RNA was isolated from the cell suspension in 75 uL of Buffer RLT (Qiagen, Germantown, MD 20874) by Quintiles/Expression Analysis (Durham, NC) using a custom isolation procedure. Total RNA from each plate well was transferred to a preamplification plate. Fluidigm's 96.96 Dynamic ArrayTM (Fluidigm, Amsterdam, the Netherlands) technology was used for gene expression analyses by quantitative reverse transcription polymerase chain reaction (qRT-PCR, performed by Quintiles/Expression Analysis, Durham, NC)89. Standard TaqManTM Assays (Applied Biosystems/ThermoFisher Scientific, Foster City, CA) were used to assess the expression of 93 genes selected based on their selectivity and sensitivity to important hepatic receptors known to be modulated by environmental chemicals; importance in human hepatocyte functionality; and hepatotoxicity. […]

Structure (SMILES) | outcome | AC50
OCCOCCOCCO | inactive | –
CCN(CC)C(=S)SSC(=S)N(CC)CC | inactive | –
O=C(O)[C@H](O)[C@@H](O)C(=O)O | inactive | –
CCCCCCCC/C=C\CCCCCCCC(=O)OC[C@@H](O)[C@H]1OC[C@H](O)[C@H]1O | inactive | –
CCCOc1ccc(S(=O)(=O)N2CCN(CC)CC2)cc1-c1nc2c(CC)n(Cc3ccccn3)nc2c(=O)[nH]1 | – | 50 µM (active)
CCCCCCCCCCCCCCO | inactive | –
Cc1nccn1-c1ccc(Sc2cccc(C3(C(N)=O)CCOCC3)c2)cc1 | – | 13.6 µM (active)
Cn1cc[nH]c1=S | inactive | –
OC[C@H]1O[C@@](CO)(O[C@H]2O[C@H](CO)[C@@H](O)[C@H](O)[C@H]2O)[C@@H](O)[C@@H]1O | inactive | –
OCC(CO)(CO)CO | inactive | –
C[C@]12C=CC(=O)C=C1CC[C@H]1[C@@H]3C[C@@H](O)[C@](O)(C(=O)CO)[C@@]3(C)C[C@H](O)[C@@]12F | inactive | –
CCn1nc(C)c2c1C(=O)NCC(c1ccc(O)cc1)=N2 | inactive | –
NC(=O)N1c2ccccc2C=Cc2ccccc21 | inactive | –
NC(=O)NN=Cc1ccc([N+](=O)[O-])o1 | inactive | –
CCCCOC(=O)c1ccccc1 | inactive | –
c1ccc2ncccc2c1 | inactive | –
COc1cc2c(c(OC)c1OC)-c1ccc(OC)c(=O)cc1[C@@H](NC(C)=O)CC2 | – | 0.136 µM (active)
CCCCCCCCCC | inactive | –
c1ccc2cc3ccccc3cc2c1 | inactive | –
CCCC(CCC)C(=O)O | inactive | –

Structure (SMILES) | outcome | AC50
OC(CCl)CCl | inactive | –
O=S1(=O)CCCO1 | inactive | –
Nc1ccn([C@@H]2O[C@H](CO)[C@@H](O)[C@@H]2O)c(=O)n1 | inactive | –
CC(C)CCCCCCOC(=O)C1CCCCC1C(=O)OCCCCCCC(C)C (stereo not given) | inactive | –
c1ccc(C(O[C@@H]2CCCN(CCc3ccc4c(c3)OCO4)C2)c2ccccc2)cc1 | – | 86.5 µM (active)
CC(C)CC(C)O (stereo not given) | inactive | –
CCCCCCCCN(C)C | inactive | –
Cc1ncc([C@@H](CCCCCCc2ccc3c(n2)NCCC3)CC(=O)O)cn1 | inactive | –
NC(=O)N(O)[C@@H]1COc2cc(OCc3ccccc3)ccc21 | inactive | –
O=c1[nH]cnc2c1ncn2[C@H]1CC[C@@H](CO)O1 | inactive | –
CC(=O)c1ccccc1 | inactive | –
CCCCCOC(C)=O | inactive | –
C=CN1CCCC1=O | inactive | –
NC(N)=O | inactive | –
O=C(O)c1cccc(C(=O)O)c1 | inactive | –
CCCCN1C(=O)[C@@H]([C@H](O)C2CCCCC2)NC(=O)C12CCN(Cc1ccc(Oc3ccc(C(=O)O)cc3)cc1)CC2 | – | 1.92 µM (active)
C[C@@H](Oc1ccc(CNC(=O)c2cccnc2Oc2ccc3c(c2)OCO3)c(F)c1)C(=O)O | inactive | –
CCOC(N)=O | inactive | –
O=S(=O)(O)c1ccc(N=Nc2c(O)ccc3cc(S(=O)(=O)O)ccc23)cc1 | inactive | –
NNC(=O)c1ccncc1 | inactive | –
